Laboratory results from PubChem BioAssay.
For part of these data: Results with a measured potency or affinity are listed apart. The source made the active and inactive calls. Unless noted, no rule for the calls is given here.

Columns and labels:
[1] = biological target: L-lactate dehydrogenase (Plasmodium falciparum (isolate CDC / Honduras)) (UniProt Q27743); test: PfLDH activity inhibition – cell lysate, 3D7 strain, counter-screen for P. falciparum growth inhibition project (AID 2304);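 also: 0% = vehicle and 100% = reference inhibitor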; conditions: P. falciparum 3D7 crude extract, LDH APAD/NBT absorbance; at 2 µM; hits give high values
[2] = inhibition of 3D7 malaria parasite growth – strain 3D7 (AID 2306);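 also: 0% = DMSO wells and 100% = chloroquine plus artemisinin control wells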; conditions: P. falciparum 3D7 erythrocytic growth, LDH absorbance, 72 h; at 2 µM; hits give high values
[3] = biological target: Calcium-dependent protein kinase 1 (Plasmodium falciparum (isolate 3D7)) (UniProt P62344); test: PfCDPK1 kinase inhibitors, biochemical, TCAMS library (AID 1159585; cut-off not given, nearly all actives have IC50 up to about 0.98 µM;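 also: inhibitors leave more ATP so luminescence rises with inhibition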); conditions: recombinant PfCDPK1, Kinase-Glo ATP depletion luminescence
[4] = biological target: Plasmodium falciparum protein kinase 6 (PK6, PF3D7_1337100) (UniProt Q8IDW1); test: PfPK6 kinase inhibitors, biochemical, TCAMS library (AID 1159586); conditions: recombinant PfPK6, Kinase-Glo ATP depletion luminescence
[5] = biological target: Protein kinase 7 (PK7), Plasmodium falciparum 3D7 (PF3D7_0213400) (UniProt Q7YTF7); test: inhibition of Plasmodium PK7 catalytic activity – biochemical, TCAMS antimalarial set, Kinase-Glo luminescence (AID 1159587); conditions: recombinant PfPK7, Kinase-Glo ATP depletion luminescence
[6] = biological target: Calcium-dependent protein kinase 4 (Plasmodium falciparum (isolate 3D7)) (UniProt Q8IBS5); test: PfCDPK4 kinase inhibitors, biochemical, TCAMS library (AID 1159588; cut-off not given, nearly all actives have IC50 up to about 0.91 µM); conditions: recombinant PfCDPK4, Kinase-Glo ATP depletion luminescence
[7] = antimalarial activity against Dd2 strain (AID 2302;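 active = growth inhibition above 50% at the single 2 µM test dose, taken to imply half-maximal potency below 2 µM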;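 also: 0% = DMSO untreated growth and 100% = chloroquine plus artemisinin killed control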); conditions: P. falciparum Dd2 in RBCs, LDH growth readout, 72 h; at 2 µM; hits give high values
[8] = human hepatoma cell viability loss – ATP luminescence, cytotoxicity control for P. falciparum antimalarial project, primary screen (AID 2303;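 active = inhibition above 50%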;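 also: 0% = DMSO wells and 100% = digitonin-killed cells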); conditions: HepG2 viability, 24-48 h, at 10 µM, hits give high values

Chain of L-lactate dehydrogenase (Plasmodium falciparum (isolate CDC / Honduras)) (Q27743 whole entry, looked up): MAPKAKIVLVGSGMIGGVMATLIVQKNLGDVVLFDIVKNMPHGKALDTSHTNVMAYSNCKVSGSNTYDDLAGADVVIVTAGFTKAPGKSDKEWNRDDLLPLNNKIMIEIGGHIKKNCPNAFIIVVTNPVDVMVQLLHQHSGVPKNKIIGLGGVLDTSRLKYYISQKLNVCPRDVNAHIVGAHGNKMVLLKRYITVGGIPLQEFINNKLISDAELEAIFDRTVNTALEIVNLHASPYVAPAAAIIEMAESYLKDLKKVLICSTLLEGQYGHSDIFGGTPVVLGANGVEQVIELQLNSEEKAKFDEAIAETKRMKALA
Chain of Protein kinase 7 (PK7), Plasmodium falciparum 3D7 (PF3D7_0213400) (Q7YTF7 1-343): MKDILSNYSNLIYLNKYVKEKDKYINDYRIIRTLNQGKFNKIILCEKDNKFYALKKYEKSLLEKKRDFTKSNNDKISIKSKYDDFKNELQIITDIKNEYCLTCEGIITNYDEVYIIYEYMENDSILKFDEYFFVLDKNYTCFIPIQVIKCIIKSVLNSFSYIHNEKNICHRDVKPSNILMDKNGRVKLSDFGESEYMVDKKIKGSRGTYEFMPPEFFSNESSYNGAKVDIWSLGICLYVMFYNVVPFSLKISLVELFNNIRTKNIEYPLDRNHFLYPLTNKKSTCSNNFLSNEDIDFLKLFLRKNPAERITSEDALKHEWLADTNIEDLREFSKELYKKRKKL
Chain of Calcium-dependent protein kinase 4 (Plasmodium falciparum (isolate 3D7)) (Q8IBS5 whole entry, looked up): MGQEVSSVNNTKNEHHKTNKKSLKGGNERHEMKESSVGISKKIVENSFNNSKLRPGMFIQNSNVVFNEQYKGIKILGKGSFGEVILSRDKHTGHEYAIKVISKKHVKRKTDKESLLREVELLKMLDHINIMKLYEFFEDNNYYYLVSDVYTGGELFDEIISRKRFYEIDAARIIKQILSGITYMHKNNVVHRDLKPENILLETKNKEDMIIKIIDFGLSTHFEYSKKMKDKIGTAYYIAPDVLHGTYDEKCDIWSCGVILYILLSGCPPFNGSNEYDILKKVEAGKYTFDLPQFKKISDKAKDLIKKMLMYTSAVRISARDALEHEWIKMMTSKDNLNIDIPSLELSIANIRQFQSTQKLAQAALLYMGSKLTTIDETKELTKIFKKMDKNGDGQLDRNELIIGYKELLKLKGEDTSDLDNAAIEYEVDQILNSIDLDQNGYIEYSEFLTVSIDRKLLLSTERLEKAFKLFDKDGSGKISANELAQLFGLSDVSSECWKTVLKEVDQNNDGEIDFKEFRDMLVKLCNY
Chain of Calcium-dependent protein kinase 1 (Plasmodium falciparum (isolate 3D7)) (P62344 whole entry, looked up): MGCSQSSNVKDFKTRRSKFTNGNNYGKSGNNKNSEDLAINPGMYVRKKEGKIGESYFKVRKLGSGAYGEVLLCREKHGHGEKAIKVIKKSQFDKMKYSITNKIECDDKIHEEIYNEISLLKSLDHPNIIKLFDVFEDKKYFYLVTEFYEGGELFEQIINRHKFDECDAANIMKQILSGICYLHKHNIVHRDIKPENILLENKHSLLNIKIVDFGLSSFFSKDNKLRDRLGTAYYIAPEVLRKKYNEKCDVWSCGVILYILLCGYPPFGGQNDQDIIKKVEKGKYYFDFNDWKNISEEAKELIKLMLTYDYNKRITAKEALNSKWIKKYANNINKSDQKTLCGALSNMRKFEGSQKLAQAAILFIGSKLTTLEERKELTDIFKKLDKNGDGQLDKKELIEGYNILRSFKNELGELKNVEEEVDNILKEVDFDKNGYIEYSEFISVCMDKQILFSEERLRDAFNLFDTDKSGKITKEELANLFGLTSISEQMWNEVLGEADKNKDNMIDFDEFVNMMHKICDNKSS
Chain of Plasmodium falciparum protein kinase 6 (PK6, PF3D7_1337100) (Q8IDW1 1-305): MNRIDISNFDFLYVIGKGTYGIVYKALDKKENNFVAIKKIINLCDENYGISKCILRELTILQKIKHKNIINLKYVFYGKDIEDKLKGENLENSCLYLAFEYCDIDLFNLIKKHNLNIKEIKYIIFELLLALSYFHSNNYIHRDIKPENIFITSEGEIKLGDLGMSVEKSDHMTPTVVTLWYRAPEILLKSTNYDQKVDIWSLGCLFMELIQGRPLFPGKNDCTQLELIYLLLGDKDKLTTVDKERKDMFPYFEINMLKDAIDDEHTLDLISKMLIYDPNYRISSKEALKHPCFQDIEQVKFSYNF

CCc1cc2c3c(N)nc(N)nc3ccc2n1C(C)(C)C
inactive: inhibition [1] -11% | outcome [3] | outcome [4] | outcome [5] | outcome [6]
active: growth inhibition [2] 99%

N#Cc1ccc(C(=O)Nc2cc(-c3cccc(O)c3)cc3[nH]ncc23)cc1
inactive: inhibition [8] 15% | inhibition [1] -1% | outcome [3] | outcome [4] | outcome [5]
active: growth inhibition [7] 79% | growth inhibition [2] 90%

Cc1nc(Nc2ccc(F)cc2)nc(N2CCc3ccccc3[C@@H]2C)c1C
inactive: inhibition [8] 12% | inhibition [1] -3% | outcome [3] | outcome [4] | outcome [5] | outcome [6]
active: growth inhibition [2] 92%

Clc1ccc(C=NNc2ccnc3cc(Cl)ccc23)cc1
inactive: inhibition [1] -3% | outcome [3] | outcome [4] | outcome [5] | outcome [6]

O=C(NCCCCN1CCC(c2ccc3c(c2OCCCO)CCCC3)CC1)c1ccc(-c2ccc(C(F)(F)F)cc2)c(CO)c1
active: inhibition [8] 66% | growth inhibition [2] 95%
inactive: inhibition [1] 4% | outcome [3] | outcome [4] | outcome [5] | outcome [6]

Cc1[nH]nc2ccc(-c3cc(OC[C@@H](N)Cc4ccccc4)cnc3-c3cc4ccccc4s3)cc12
inactive: inhibition [8] 41% | inhibition [1] -3% | outcome [3] | outcome [4] | outcome [5]
active: growth inhibition [7] 68% | growth inhibition [2] 99%

Cc1ccccc1Cn1ccc2c3c(N)nc(N)nc3ccc21
active: growth inhibition [2] 100%
inactive: inhibition [1] -4% | outcome [3] | outcome [4] | outcome [5] | outcome [6]

Cc1cccc(Cn2ccc3c(N)nc(N)nc32)c1
active: growth inhibition [2] 82%
inactive: inhibition [1] 5% | outcome [3] | outcome [4] | outcome [5] | outcome [6]

COc1ccc(CN2CCN(CC(=O)Nc3cc(Cl)ccc3-n3cncn3)CC2)cc1F
inactive: inhibition [8] 0% | inhibition [1] -1% | outcome [3] | outcome [4] | outcome [5] | outcome [6]
active: growth inhibition [2] 93%

CCS(=O)(=O)c1ccc(OC)c(Nc2nccc(-c3c(-c4cccc(NC(=O)c5c(F)cccc5F)c4)nn4ncccc34)n2)c1
active: growth inhibition [7] 88% | growth inhibition [2] 87%
inactive: inhibition [8] 27% | inhibition [1] -5% | outcome [3] | outcome [4] | outcome [5]

Cc1ccc(Cn2ccc3c4c(N)nc(N)nc4ccc32)cc1
inactive: inhibition [1] -6% | outcome [3] | outcome [4] | outcome [5] | outcome [6]
active: growth inhibition [2] 99%

CCn1c(-c2nonc2N)nc2c(-c3cc4ccccc4s3)ncc(C(=O)N3CCC(N)C3)c21 (stereo not drawn)
inactive: inhibition [1] 5% | outcome [3] | outcome [4] | outcome [5]
active: growth inhibition [7] 66% | inhibition [8] 99% | growth inhibition [2] 98%

C=CCOc1cc(Cc2cnc(N)nc2N)cc(OC)c1OC
active: growth inhibition [2] 81%
inactive: inhibition [8] -14% | inhibition [1] 2% | outcome [3] | outcome [4] | outcome [5] | outcome [6]

CN(c1ccc(NC(=O)Nc2cccc(Cl)c2)cc1)c1ccnc(N)n1
active: inhibition [8] 75% | growth inhibition [2] 100%
inactive: growth inhibition [7] 40% | inhibition [1] -1% | outcome [3] | outcome [5] | outcome [6]

O=[N+]([O-])c1ccc(-n2nc(-c3cccnc3)n(Cc3ccco3)c2=S)c(Cl)c1
inactive: inhibition [8] 13% | inhibition [1] -1% | outcome [3] | outcome [4] | outcome [5] | outcome [6]
active: growth inhibition [2] 95%

N#Cc1cc(N(CCCOc2cccc(OC(F)(F)F)c2)Cc2ccccc2C(F)(F)F)ccc1C(F)(F)F
active: growth inhibition [2] 94%
inactive: inhibition [8] 2% | inhibition [1] 0% | outcome [3] | outcome [4] | outcome [5] | outcome [6]

Brc1ccsc1-c1nc(NC2CCN(Cc3ccccc3)CC2)no1
active: growth inhibition [2] 80%
inactive: inhibition [8] 0% | inhibition [1] -2% | outcome [3] | outcome [4] | outcome [5] | outcome [6]

COc1c(C2CCN(CCCCNC(=O)C=Cc3ccccc3C(F)(F)F)CC2)ccc2c1CCCC2
inactive: inhibition [1] -3% | outcome [3] | outcome [4] | outcome [5] | outcome [6]
active: inhibition [8] 98% | growth inhibition [2] 96%

Nc1[nH]c2ccccc2c(=O)c1-c1nc2ccccc2s1
inactive: inhibition [8] 16% | inhibition [1] -6% | outcome [3] | outcome [4] | outcome [5] | outcome [6]
active: growth inhibition [2] 97%

CS(=O)(=O)Cc1ccc(Nc2ncc(Cl)c(Nc3cccnc3C(N)=O)n2)cc1
inactive: inhibition [1] -4% | outcome [3] | outcome [5] | outcome [6]
active: growth inhibition [7] 97% | inhibition [8] 54% | growth inhibition [2] 97%

CN1CCC(NC(=O)c2cccc(Nc3cc(Nc4cccc(Br)c4)ncn3)c2)CC1
inactive: growth inhibition [7] 6% | inhibition [8] 25% | inhibition [1] 1% | outcome [3] | outcome [5] | outcome [6]
active: growth inhibition [2] 94%

CN(c1ccc(NC(=O)Nc2cc(C(F)(F)F)ccc2F)cc1)c1ccnc(NCCN2CCOCC2)n1
inactive: inhibition [1] -2% | outcome [3] | outcome [5] | outcome [6]
active: growth inhibition [7] 73% | inhibition [8] 67% | growth inhibition [2] 97%

N=C(N)c1ccc(Nc2nc(Nc3ccc(-c4ccccc4)cc3)ncc2[N+](=O)[O-])cc1
active: growth inhibition [2] 99%
inactive: growth inhibition [7] 35% | inhibition [8] 11% | inhibition [1] -3% | outcome [3] | outcome [5] | outcome [6]

Cn1cnc2c(Nc3ccncc3)nc(-c3ccc4c(c3)OCO4)nc21
inactive: growth inhibition [7] 2% | inhibition [8] 19% | inhibition [1] -1% | outcome [3] | outcome [5] | outcome [6]
active: growth inhibition [2] 96%

CC(C)(CNC(=O)C1CCN(Cc2ccoc2)CC1)c1nc(-c2ccc(Cl)c(O)c2)c(-c2ccncc2)[nH]1
inactive: inhibition [8] -12% | inhibition [1] -2% | outcome [4] | outcome [5] | outcome [6]
active: growth inhibition [7] 66% | growth inhibition [2] 93%

CN(c1ccc(NC(=O)Nc2cc(C(C)(C)C)on2)cc1)c1ccnc(NCCN2CCOCC2)n1
active: inhibition [8] 51% | growth inhibition [2] 95%
inactive: growth inhibition [7] 18% | inhibition [1] -5% | outcome [3] | outcome [5] | outcome [6]

CN(c1ccc2c(c1)nc(NCc1ccc(F)cc1)n2C)c1ccnc(Nc2ccc(CS(C)(=O)=O)cc2)n1
inactive: inhibition [8] 48% | inhibition [1] 7% | outcome [3] | outcome [5] | outcome [6]
active: growth inhibition [7] 79% | growth inhibition [2] 97%
